Hits are enriched below; roughly 3.3% of the tested compounds scored in any of these assays.
AmpC inh detg – blocks E. coli AmpC beta-lactamase in detergent assay | 370,000 compounds, 0.041% hits | P00811 | AmpC hydrolysis of nitrocefin, absorbance 480 nm, 0.01% Triton | Potency, µM (highest dose often 114 µM), inactives show at the highest dose activity change, negative = inhibition, usual class: inhibitors;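 further: 0% = no-compound wells and -100% = no-enzyme wells; nearly all actives have a fitted effect of over 25% in size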
Target sequence (P00811 whole entry, looked up): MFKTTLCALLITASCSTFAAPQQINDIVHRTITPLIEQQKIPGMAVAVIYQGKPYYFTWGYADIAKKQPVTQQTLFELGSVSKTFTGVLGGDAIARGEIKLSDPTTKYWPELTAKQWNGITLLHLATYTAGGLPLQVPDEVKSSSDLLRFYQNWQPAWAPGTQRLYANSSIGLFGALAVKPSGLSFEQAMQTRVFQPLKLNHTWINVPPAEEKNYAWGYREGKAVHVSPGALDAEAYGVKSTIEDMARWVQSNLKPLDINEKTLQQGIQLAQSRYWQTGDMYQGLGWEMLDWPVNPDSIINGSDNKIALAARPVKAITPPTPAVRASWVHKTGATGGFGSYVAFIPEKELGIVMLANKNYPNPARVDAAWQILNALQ
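20 mM phosphate pH 7.0 + 0.01% (detergent screen) or 0.0001% Triton X-100; 5.3 nM AmpC reagent; cpd preinc 15 min RT; nitrocefin (800 uM stock) to start; A480 q20 s × 4 min; Activity was normalised to no-enzyme and no-compound control wells.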
AmpC no deterg – inhibitors of E. coli AmpC beta-lactamase without detergent | AmpC nitrocefin hydrolysis, absorbance 480 nm, 0.0001% Triton | 330,000 compounds, 0.52% hits | AID 485341 | Potency, µM (series often up to 57.1 µM), for the others: at the highest dose activity change, negative = inhibition, hits mostly inhibitors | P00811;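 further: plate controls were no compound for no effect and no enzyme for full effect; nearly all actives have a fitted effect of over 20% in size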
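20 mM phosphate pH 7.0 + 0.01% (detergent screen) or 0.0001% Triton X-100; 5.3 nM AmpC reagent; cpd preinc 15 min RT; nitrocefin (800 uM stock) to start; A480 q20 s × 4 min; Activity was normalised to no-enzyme and no-compound control wells.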
Sm TGR block – S. mansoni TGR enzyme inhibition | purified TGR, DTNB reduction, TNB absorbance 405 nm | 360,000 compounds, 3% hits | Q962Y6 | Potency, µM (top dose mostly 114 µM), for inactives: at the highest dose activity change, negative = inhibition, actives largely listed as inhibitors; further: nearly all actives have a fitted effect of over 60% in size
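Kinetic colorimetric format: TGR-catalysed, NADPH-driven DTNB reduction monitored via TNB absorbance. Enzyme dispensed at 20 nM; compound exposure 15 min at room temperature before reaction start.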
* hit, by the source's call; ? = inconclusive; / = no result given; [ ] = dose if it differs, or a comment. The call rests on the fitted dose curve; in most records, active means well fitted curve in the direction sought with a large enough effect; inconclusive means small, poorly fitted or top-dose-only effect, or another doubt; inactive means no such curve, though single readings can be large; an effect the other way counts as inactive or inconclusive. Unless noted, on the % scale 0 is the no-effect control and ±100 the full control effect; potency means the concentration at half of the fitted maximal effect.

SMILES	AmpC inh detg	AmpC no deterg	Sm TGR block
COc1ccc(OCC(=O)OCC(=O)NCc2ccco2)cc1	-19%	-1%	19%
COc1ccc(C[C@@H]2CN3C(=NC[C@@H]3C)N2C[C@H](C)NC(=O)CCC2CCCCC2)cc1	-9%	25%	25µM*
COCCn1c(N2CCN(c3ccccc3)CC2)nc2c1c(=O)n(C)c(=O)n2C	3%	68%	0%
c1ccc(Nc2ncnc3sc4c(c23)CCC4)cc1	-8%	-21%	6%
Cc1ccc(/C=N/NC(=O)C(O)c2ccccc2)o1 (stereo unspecified)	-8%	-9%	-18%
Cc1ccc(S(=O)(=O)CCC(=O)c2cccc([N+](=O)[O-])c2)cc1	-9%	-22%	?
CCOC(=O)/C=C/C(=O)OCC(=O)Nc1ccc(Cl)cc1Cl	-10%	-7%[11.4 µM]	11µM*
CCOC(=O)C1=C(CN2CCSCC2)NC(=O)NC1c1ccc2c(c1)OCO2 (stereo unspecified)	?	-9%	4%
O=C(CN1CCCc2ccccc21)N/N=C/c1ccc(O)cc1O	?	-44%	-1%
COc1ccc(Cl)cc1N1Cc2ccccc2C1	-14%	-34%	45µM*
C[C@H]1COC(=O)[C@@H](CC(=O)OC(C)(C)C)C/C=C\C[C@@H](CC(=O)N(CCO)Cc2ccccc2)C(=O)N1	/	187%	/
Cc1ccc(S(=O)(=O)N2CCOCC2)cc1C(=O)NC1CCSc2ccccc21 (stereo unspecified)	3%	25%	-2%
Cc1cc(=O)[nH]c(SCC(=O)c2ccc(O)c(O)c2)n1	?	-22%	18µM*
O=C(N/N=C/C=C/c1ccc([N+](=O)[O-])cc1)C1COc2ccccc2O1 (stereo unspecified)	?	-23%	-10%
CN(C)C(=O)CNC(=O)CN1C(=O)NC2(CCCc3sccc32)C1=O (stereo unspecified)	-9%	-12%	1%
COc1ccccc1CNC(=O)CCC(=O)N1Cc2cccc(OC)c2Oc2ncccc21	3%	41%	-32%
CCOC(=O)Nc1oc2ccccc2c(=O)c1C	?	-5%	3%
Cc1ccc(-c2csc(=S)n2CC(=O)OCC(=O)NCc2ccco2)cc1	?	-30%	40µM*
Cc1ccc(S(=O)(=O)CCC(=O)Oc2ccc(-c3nnco3)cc2)cc1	-13%	-12%	20µM*
CCN(CC(=O)NCc1ccc(Cl)cc1)C(=O)/C=C/c1ccccc1	1%	26%	-3%
CCOC(=O)c1ccc(N2C(=O)c3n[nH]c(C)c3C2c2ccc(OC)c(OC)c2)cc1 (stereo unspecified)	0%	110%	?
COc1ccc(NC(=O)CS(=O)(=O)c2ccc(C)cc2)c(OC)c1	-9%	-11%	-18%
Cc1cc(F)ccc1N1CCC(N2CCN(C(C)C)C(CCO)C2)CC1 (stereo unspecified)	1%	-6%	40µM*
CC1(C)CC(=O)c2c(S(C)(=O)=O)sc(Br)c2C1	-2%	-10%	16µM*
Cc1nc2sc(C(c3ccco3)N3CCN(C(c4ccccc4)c4ccccc4)CC3)c(O)n2n1 (stereo unspecified)	12%	134%	?
SMILES	AmpC inh detg	AmpC no deterg	Sm TGR block
Cc1ccc(/C=C/C(=O)Nc2nccs2)o1	-12%	-19%	28µM*
CCOC(=O)c1c(C)[nH]c2c1cc(O)c1ccccc12	1%	25%	-20%
CC(C)(C)c1nnc(NC(=O)C2CC(=O)N(CCc3ccc(F)cc3)C2)s1 (stereo unspecified)	-13%	81%	1%
CCN(CC)c1ccc(NC(=O)CSc2ccsc2[N+](=O)[O-])c(C)c1	?	-34%	-25%
C=C(C)C1(O)OC(=O)C=C1OC (stereo unspecified)	6%	-7%	6.3µM*
CCOC(=O)c1ccc(-c2ccc(C=O)o2)cc1	-7%	-3%	-31%
O=C(O)c1ccc(/C=N\Nc2ccc(S(=O)(=O)N3CCOCC3)cc2[N+](=O)[O-])cc1	-8%	-4%	45µM*
COc1ccc(C2=C(C)C(=NCc3ccc(OC(C)C)cc3)NS2(=O)=O)cc1	18%	/	1%
CC(=O)N1CCc2cc(S(=O)(=O)C(C)CC(=O)NCc3ccc(C)o3)ccc21 (stereo unspecified)	4%	0%	?
O=C(O)CCC(=O)N1CCN(S(=O)(=O)c2ccc3ccccc3c2)CC1	-9%	-10%	-7%
O=c1c(C(c2ccccc2)c2c(O)sc3ccccc3c2=O)c(O)sc2ccccc12	-3%	16µM*	?
Cc1cc(C)c2sc(NNC(=O)c3ccc(S(=O)(=O)N4CCc5ccccc5C4)cc3)nc2c1	-19%	3.5µM*	-14%
CCOc1ccc(N2CC(C(=O)NCCc3ccc(S(N)(=O)=O)cc3)CC2=O)cc1 (stereo unspecified)	-10%	-10%	-8%
COc1ccc(NC(=O)c2c(NCc3ccc(N(C)C)cc3)sc3c2CCC3)cc1	-5%	/	32µM*
COc1ccc(N2C(=O)CC(C3CCCO3)C2=O)cc1 (stereo unspecified)	2%	-13%	-4%[57.1 µM]

Screening results (PubChem)
